Screening data deposited in PubChem BioAssay by National Center for Advancing Translational Sciences (NCATS).
p53 reactivator: re-activators of mutant p53 | 320,000 compounds, 0.063% hits | H1299 p53-A138V BP100-luciferase reporter, luminescence, 24 h | Potency, µM (titrated, usually from 92.2 µM), usual class: activators; note: nearly all actives have a fitted effect of over 45% in size
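H1299 (p53-null), stable ts p53-A138V + BP100-Luc; 1000 cells/well, Opti-MEM/10% FBS; cpd 4 pt, 1:5; 24 h, 37 deg C, 5% CO2; detection reagent 10 min RT; luminescence.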
LDHA block: LDHA (human) enzyme inhibition; P00338; purified LDHA, NADH/diaphorase-resazurin fluorescence; active compounds read low; activity change, % (values are at about 110 or 230 µM); 480,000 compounds, 0.15% hits; AID 1347041; in the data active = activity change below about -30%; inconclusive = mostly about -25% to -30%
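LDH5 2 nM; NADH 0.06 mM, pyruvate 0.2 mM; 200 mM Tris pH 7.4, EDTA, Tween-20; 5 min RT. Detection: diaphorase 0.133 mg/mL + resazurin 37 µM, fluorescence ex540/em590 at 0 and 20 min; normalized to enzyme-free and DMSO wells.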
BRCA1 expr up: increases BRCA1 expression | 380,000 compounds, 1.1% hits | Potency, µM (top dose mostly 46.1 µM), actives largely listed as activators | MCF7-BRCA1-FFLuc reporter, luminescence, 48 h; response scale: scaled: vehicle 0%, 10 µM genistein 100%; note: nearly all actives have a fitted effect of over 80% in size
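MCF7 cells carrying a BRCA1-firefly luciferase reporter (2000 cells/well, phenol-red free MEM) were attached for 2 h at 37 °C, then given compounds for 48 h. Luminescence was read 15 min after luciferase reagent; activity normalized to genistein (10 microM) and DMSO.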
PTHR1 ag: activates the human parathyroid hormone receptor PTHR1. Q03431. HEK293 GP2 PTHR1 cells, GloSensor cAMP luminescence, 1 h. Potency, µM (series often up to 115 µM), actives largely listed as activators. 410,000 compounds, 0.075% hits. AID 743266; note: nearly all actives have a fitted effect of over 55% in size
Target sequence (Q03431 whole entry, looked up): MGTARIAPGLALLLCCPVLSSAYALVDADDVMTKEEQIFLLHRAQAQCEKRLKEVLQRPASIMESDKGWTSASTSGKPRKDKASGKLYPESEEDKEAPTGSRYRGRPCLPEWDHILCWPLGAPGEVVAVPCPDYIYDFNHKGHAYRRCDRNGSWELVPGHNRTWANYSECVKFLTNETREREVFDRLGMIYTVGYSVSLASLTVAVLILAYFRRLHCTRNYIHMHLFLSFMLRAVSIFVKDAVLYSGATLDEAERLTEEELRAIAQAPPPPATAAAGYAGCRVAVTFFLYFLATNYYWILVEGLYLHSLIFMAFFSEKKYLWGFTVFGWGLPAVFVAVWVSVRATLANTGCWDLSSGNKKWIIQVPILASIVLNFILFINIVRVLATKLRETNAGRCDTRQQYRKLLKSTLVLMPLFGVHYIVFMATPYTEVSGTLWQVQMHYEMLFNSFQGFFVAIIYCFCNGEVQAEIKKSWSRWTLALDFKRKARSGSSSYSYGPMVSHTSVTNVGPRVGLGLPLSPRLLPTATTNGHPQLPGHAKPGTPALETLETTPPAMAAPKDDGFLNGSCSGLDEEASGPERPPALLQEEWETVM
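HEK-293-derived GP2 cells expressing PTHR1 and a GloSensor cAMP reporter, 3,000/well, plated overnight, given luciferin plus IBMX (each 0.5 mM as added) for 1 h at 37 °C, then compound for 1 h at 37 °C. Luminescence was read after 15 min at room temperature.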
RGS4 inh: blocks human RGS4-accelerated GTP hydrolysis; Potency, µM (highest dose often 114 µM), hits mostly inhibitors; AID 504845; Transcreener GDP fluorescence polarization, RGS4-accelerated GTP hydrolysis; 390,000 compounds, 0.039% hits; note: nearly all actives have a fitted effect of over 75% in size
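MLSMR compounds (23 nl, pin-transferred) preincubated 10 min at room temperature with a 500nM (2x) first reagent, then RGS4 at 900nM (2x) plus Transcreener GDP mix added; fluorescence polarization (620/688 nm) read before and after 90 min at 30 °C.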
Numbers stand for hits; 0 = inactive; ? = inconclusive; - = not tested or not shown; [ ] = dose if it differs, or a comment. Sampled rows, rich in hits. Any-hit rate of the full collection: about 1.1%. Unless noted, calls come from the whole dose curve; as a rule, active = well fitted curve in the direction sought with a large enough effect; inconclusive = small, poorly fitted or top-dose-only effect, or another doubt; inactive = no such curve, though single readings can be large; an effect the other way counts as inactive or inconclusive.

SMILES	p53 reactivator	LDHA block	BRCA1 expr up	PTHR1 ag	RGS4 inh
Nc1c(C(=O)Nc2ccc(Cl)cc2)oc2ccccc12	?	0	2.5µM	0	0
COc1ccc(C(=O)N2CCN(C3CCN(Cc4ccccc4)CC3)CC2)cc1OC	0	-40.2	0	0	0
O=C(NCc1csc(-c2ccccc2)n1)c1ccco1	?	0	10µM	0	0
Cc1ccc2c(c1)cc(S(=O)(=O)c1ccccc1)c(=O)n2CC(=O)N1CCCC1	-	0	-	-	-
CC(=O)N1CCN(c2ccc(NC(=O)c3cc4ccccc4o3)cc2)CC1	0	0	0	0	0
C/C(=N\NC(=O)C1CC1)c1ccncc1	-	0	-	-	-
O=C(OCC(=O)c1cccs1)c1ccc(O)cc1	-	0	-	-	-
CCOC(=O)c1oc2cc(OC(=O)c3ccco3)ccc2c(=O)c1-c1ccc(OC)cc1	-	0	-	-	-
Clc1cccc(-c2nc3ccc(Cl)cn3c2Cc2ccsc2)c1	-	0	13µM	0	-
Nc1nc(-c2cccc(Br)c2)cs1	0	0	11µM	5.6µM	0
Oc1ccc2ccccc2c1CN(Cc1ccccc1)Cc1ccccc1	-	0	-	-	-
CCOc1ccc(S(=O)(=O)N(CC(=O)Nc2cccc(C)c2)c2ccccc2)cc1	-	-34	-	-	-
CC1(C)O[C@H]2[C@@H](O1)[C@@H](C(=O)Oc1ccc3ccccc3c1)O[C@@H]1OC(C)(C)O[C@@H]12	-	0	-	-	-
N#CC1=C(N)OC2=C(C(=O)CC(c3ccccc3)C2)C1c1ccccc1Br (configuration not stated)	-	0	-	-	-
CN1CCN(c2ccc(NC(=S)NC(=O)/C=C/c3ccco3)cc2)CC1	?	0	4.5µM	0	0
CC(C)CNc1nc(-c2ccc3c(c2)NC(=O)CO3)cs1	-	0	-	-	-
O=C(Nc1ccc2nccnc2c1)c1cnccn1	?	0	11.2µM	0	?
COc1cc(/C=N/n2c(C)n[nH]c2=S)ccc1OCc1ccc(F)cc1	?	0	5.62µM	0	0
CC(=O)c1ccc(NC(=S)Nc2ccc3cn[nH]c3c2)cc1	0	0	6.3µM	0	0
Cc1ccc(-c2cc3ncc(C#N)c(N)n3n2)cc1	0	0	8.9µM	0	0
CCOc1nc(OCC#N)nc(N2CCOCC2)n1	-	0	-	-	-
O=C(O)C=Cc1ccc(Cn2ccnc2)cc1	-	-	-	-	2.7µM
O=C(Nc1ccc(CN2CCOCC2)cc1)c1ccc(Cl)cc1	?	0	13µM	0	0
Cc1cc2oc(C(=O)N(Cc3ccco3)Cc3ccco3)cc(=O)c2cc1Cl	-	0	-	-	-
Cc1ccc2nc(C)c(C(=O)N3CCCc4ccccc43)cc2c1	-	0	-	-	-
SMILES	p53 reactivator	LDHA block	BRCA1 expr up	PTHR1 ag	RGS4 inh
Oc1ccccc1/C=N/Nc1nn[nH]n1	0	0	0	0	0
Cc1cc(-n2cccc2C=O)ccc1Br	-	0	-	-	-
CCOC(=O)c1snc(C(=O)NC2CCCCC2)c1N	?	0	7.1µM	0	0
COc1ccc(OC(=O)c2cnn(-c3ccccc3)c2C)cc1	?	0	10µM	0	0
COc1ccc(C)cc1NC(=O)Nc1ccc2c(c1)CCC2	0	0	0	0	0
COc1ccc(-c2nnc(N(C)C(=O)c3ccno3)s2)cc1	?	0	5µM	0	0
Fc1cc(F)c2nc(N3CCCCC3)sc2c1	?	0	12.6µM	0	0
O=C(c1ccccc1CSc1nc2ccccc2o1)N1CCCCC1	-	0	-	-	-
COc1cc(CCc2ccccc2)c(C(=O)O)c(O)c1C/C=C(/C)CCC=C(C)C	0	-38.4	0	0	0
Cc1ccc(OCc2nc(-c3ccccc3)no2)cc1	0	0	8.9µM	0	0[11.4 µM]
CCOC(=O)N1CCC(N2CCN(S(=O)(=O)CC)CC2)CC1	0	-34	0	0	0
O=C(O)c1ccccc1CSc1nc2ccccc2o1	0	0	8.9µM	0	0[11.4 µM]
O=C(O)c1ccc(-c2nc3scc(-c4ccccc4)c3c(=O)[nH]2)cc1	0	0	0	18µM	0
